INHIBITION data for 69 molecules are collected here from ChEMBL document CHEMBL4513216, “Probing the Open Global Health Chemical Diversity Library for Multistage-Active Starting Points for Next-Generation Antimalarials” (ACS Infect Dis, 2020).

The whole screen tested about 69,000 compounds, of which about 8,600 (12%) showed an effect of 50% or more. Only a selection was taken, and strong results are over-represented in it overall.

For this experiment, the system named is Plasmodium berghei. Put plainly: Screen against P. berghei liver stage (PbLuc), transformed with Luciferase, at 10uM. The format is functional, HepG2. The settings on record: tested at 10 uM.
Consider `NC(=O)CSc1ccccc1NC(=O)CC1C=CCC1` (centres undefined), for which the INHIBITION was found to be -54.9%.
To `CCN1CCn2cc(CNC(=O)c3cnn(C)c3)nc2C1` belongs -18.4%; to `COCCn1ccc2cc(C(=O)NC3CCOC(C)(C)C3)ccc21` (centres undefined), -16.5%.
For the molecule `CCN(CC)C(=O)[C@@H]1C[C@H](n2cc(-c3ccccn3)nn2)CN1`, the INHIBITION was found to be 34%.
Take `Cc1cnn(CCNCC(=O)NCCOc2ccccc2)c1`: the INHIBITION amounted to 57.2%.
As to `COCC(Nc1nc(N(C)C)nc2c1CCNCC2)c1ccccn1` (centres undefined), the INHIBITION worked out at 34.9%.
Take `Cc1cc(N2CCN(C(=O)[C@@H]3C[C@H]4C=C[C@@H]3C4)CC2)cc(C)n1`: the INHIBITION is given as -1.84%.
Regarding `CCOC1CCN(C(=O)NCCN(C)C(=O)OC(C)(C)C)CC1`, the INHIBITION was found to be 58.2%.
For `CC(=O)N1CC2(CCN(c3ccc4ccccc4n3)CC2)CC1C(=O)O` (centres undefined), the INHIBITION was found to be 44%.
Regarding `CCCN1CCC2(CC1)CN(C(=O)c1cccnc1)c1ccc(F)cc12`, the INHIBITION was determined as 26.7%.
Turning to `Cc1nc(CN2CCCC(NCc3sccc3C)C2)no1` (centres undefined), the INHIBITION is 48.4%.
As to `CC(C)C(NCc1ccc(Cn2cncn2)cc1)c1ccc(F)cn1` (centres undefined), the INHIBITION is recorded as 71.2%.
The value for `CSCC[C@H]1CN2CCC[C@H]2CN1Cc1cn(C)nc1C` was 5.11%.
`CN1CCN(c2ccc(NCc3ccc([S+](C)[O-])cc3)cn2)CC1` (centres undefined): the INHIBITION is reported as 47.4%.
To `CCc1nc(C)ncc1C(=O)N1CC(C)CN(C)c2ccccc21` (centres undefined) belongs 57.8%.
With `Cc1cc(SC(C)(C)C)ccc1NC(C)C(=O)NC(N)=O` (centres undefined), the INHIBITION amounted to 65.7%.
To `CCc1ccc(CNC(=O)Nc2cc(C)on2)s1` belongs 39.7%.
The value for `Cc1cc(CN2CCCC2c2c(C)nn(C)c2Cl)on1` (centres undefined) was 47%; that for `O=C(CCc1ccccc1)NCC1CCN(Cc2ccsc2)CC1` was -11.8%.
To `CC(C)CN1C[C@H]2CCN(C(=O)c3ccccn3)CC[C@H]2S1(=O)=O` belongs -19.6%.
On to `c1ncc(-c2ccc(C3CNCCO3)nc2)cn1` (centres undefined), for which the INHIBITION is given as 24.8%.
The value for `NC(=O)c1ccc(-n2ccnc2C2CC2)cc1N1CCCC1` was 36.3%; that for `COC(=O)C1CCN(C(=O)c2cc(Br)ccc2-n2cnnn2)CC1` was 53.8%.
The value for `c1ccc2c(Cc3nnc([C@H]4CCN(CC5CC5)C4)o3)c[nH]c2c1` was 5.96%.
The value for `CN(C)C(=O)N1CC[C@]2(O)CCN(C(=O)c3ccc(C#N)nc3)C[C@@H]2C1` was 42.4%; that for `Cc1ccc2c(c1)C1(CC(=O)Nc3[nH]ncc31)C(=O)N2C` (centres undefined) was 21.5%; that for `Cc1cnn(CC2CCCN2C(=O)CN(C)C2CC2)c1` (centres undefined) was 29.7%.
Turning to `Cc1cc(NC(=O)Cn2ccccc2=O)n(C)n1`, the INHIBITION was found to be 11.5%.
`CN(C)c1nc2c(c(N3CCCC3)n1)CCN(C(=O)c1ccc[nH]1)CC2`: the INHIBITION worked out at 34.5%.
Consider `CC(C)c1nnc(CCC(=O)N2CCOC(c3cnccn3)C2)o1` (centres undefined), for which the INHIBITION is reported as 11.8%.
`O=C(c1ccccc1F)N1CCC2(CC1)CC(N1CCCC1)CO2` (centres undefined): the INHIBITION worked out at 44.8%.
In the case of `CCCN1CCC(c2nc3ccc(NCc4ccccc4)cn3n2)CC1`, the INHIBITION came out at 61.1%.
To `CN(C)C(=O)N1CCN(c2cc(N3CCCC3CO)ncn2)CC1` (centres undefined) belongs -3.68%.
Regarding `CN(Cc1noc(C(C)(C)C)n1)Cc1ccccc1N1CCCC1`, the INHIBITION stood at -2.92%.
As to `CSc1ncc(Cl)c(C(=O)NC(Cc2ccccc2)C(=O)O)n1` (centres undefined), the INHIBITION amounted to 36.7%.
In the case of `CN(C)[C@@H]1CCN(c2ncccn2)[C@H]1Cc1ccncc1`, the INHIBITION is 26.8%.
The value for `O=C(Nc1cccc(CNCc2cccs2)c1)C1CCCC1` was 36.9%; that for `OCCNc1nccc(-c2c[nH]nc2-c2ccco2)n1` was -43.4%; that for `Cc1nn(C)cc1S(=O)(=O)N(CCc1ccccc1)Cc1ccn(C)n1` was 26.75%.
In the case of `c1ccc(CN2CC[C@@H]3O[C@@H](COCC4CCOCC4)CC[C@@H]32)nc1`, the INHIBITION was determined as 22.7%.
On to `O=C(c1nc(Cc2c[nH]c3ccccc23)no1)N1CCCCC1`, for which the INHIBITION is 55.4%.
To `O=C(c1cccc(Cl)c1)N1CC[C@H]2[C@H]1CCN2CC1CC1` belongs 64.9%; to `Cn1ccnc1CN1CCC2(CC(=O)N(c3cncnc3)C2)C1` (centres undefined), 33.5%.
The value for `COc1ccc2oc(C(C)NC(=O)NC3CCN(C)CC3)c(C)c2c1` (centres undefined) was 2.4%.
The value for `O[C@H]1[C@H](n2cc(-c3cccnc3)nn2)c2ccccc2C12CCNCC2` was 31.2%.
In the case of `Cc1cc(C(=O)N(C)Cc2cccs2)nc(N2CCCC2)n1`, the INHIBITION turned out to be -33.7%.
As to `Cc1noc(C)c1CC(=O)NCc1ccnc(OCC(F)(F)F)c1`, the INHIBITION is -9.535%.
The value for `Cc1nc(C(=O)N2C[C@@H]3CN(S(C)(=O)=O)CCO[C@@H]3C2)cs1` was 58.5%; that for `Cc1cc2nc(C(C)C)cc(NC(C)c3nncn3C)n2n1` (centres undefined) was 47.6%.
The value for `Cc1cnn(CC2CCCN2C(=O)c2ccccc2-n2cnnn2)c1` (centres undefined) was -33.9%.
To `Cc1cc(C)nc(N2CCC(C(=O)O)(n3ccc(C(C)(C)C)n3)CC2)n1` belongs 25.4%; to `O=C1NC(=O)c2c3c(nc(O)c21)CCCC3`, 29.3%; to `CCOc1cccc2c1OCC(=O)N(c1ccc3c(c1)OCCO3)C2`, 56.5%.
With `Cc1ccc(CN2CCCC3(CCCC(=O)N3C)C2)s1` (centres undefined), the INHIBITION stood at 4.98%.
Regarding `Cc1ccc(N2CC3(CCN(c4nccs4)C3)C2)nn1`, the INHIBITION was found to be 58.5%.
For the molecule `Cc1nc(CN2C(=O)COC3(CCN(Cc4ccsc4)CC3)C2C)cs1` (centres undefined), the INHIBITION was found to be 38.2%.
The value for `Cc1ccccc1CC(=O)NS(=O)(=O)c1cccc2cnccc12` was 40.6%.
In the case of `Cc1nn(CC(O)CN2CCc3ccccc3C2)c(=O)c(C#N)c1C` (centres undefined), the INHIBITION was determined as -1.75%.
As for `CC(C)N1CCc2[nH]nc(C(=O)N3CCOCC3)c2C1`, the INHIBITION came to -1.12%.
As to `O=C(c1cc[nH]n1)N1CC[C@@H]2CN(Cc3ccncc3)S(=O)(=O)[C@@H]2CC1`, the INHIBITION was 26.5%.
As for `Cc1ccccc1N1CCN(C(=O)c2cnc(C3CC3)nc2)C(C)C1` (centres undefined), the INHIBITION is listed as 43%.
As for `Cn1ccc(NC(=O)Cc2cccc(F)c2)n1`, the INHIBITION is -74.2%.
To `CCOC1COC2(CCN(C(=O)c3cccc(C)n3)CC2)C1` (centres undefined) belongs 63.3%; to `O=C(CN1CCC[C@H]1C(=O)O)NCCOc1cccc(Cl)c1`, 16.1%; to `Cc1cnn(C2CCCN(C(=O)Cc3n[nH]c4ccccc34)C2)c1` (centres undefined), 33.7%.
Regarding `CN(CCc1ccc2c(c1)CCO2)C1CCS(=O)(=O)CC1`, the INHIBITION came to 19%.
On to `O=S(=O)(NCCc1ccccc1C(F)(F)F)N1CCOCC1`, for which the INHIBITION is 24.3%.
To `CC(C)(C)c1nnc(CN2CCCC2Cn2cncn2)o1` (centres undefined) belongs 32.707%; to `CC1(C)CC(n2cc3nc(N)[nH]cc-3c2=O)CC(C)(C)N1`, 3.47%.
